# Potency and affinity values are given separately. Inconclusive results are not listed. A call without a number means that no potency is given here. Values without a mark were called inactive. The source made the active and inactive calls. Unless noted, how the calls were made is not given here.
# What was measured:
# [1] = RMG-1 ovarian cancer cell viability loss – cherry-pick, dose response (AID 687029;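 active means signal drop whose fitted half-maximal concentration is at most twice the top valid dose, in every test run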;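 further: cells exposed to compound for 96 hours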)
# [2] = general cell-killing toxicity readout – plate reader, dry powder samples, cytotoxicity control for PAX8 inhibitor project, dose response (AID 743021)
# [3] = IOSE-T80 viability loss, PAX8-independent line – cell-based, cherry-pick, selectivity assay for PAX8 inhibitor project, dose response (AID 687032;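 active means fitted half-maximal concentration for viability loss no higher than twice the top valid dose, in every repeat run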;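 further: cells exposed to compound for 96 h before reading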)
# [4] = CMV-driven luciferase expression suppression in HEK293 – cell-based, luminescence, dry powder, counter-screen for Pax8 inhibitor project, dose response (AID 743020;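 active means signal-lowering compounds whose fitted half-maximal concentration is at or below twice the top tested dose in every run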;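 further: HEK293 cells stably expressing the CMV luciferase reporter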)
# [5] = IGROV1 cell killing – plate reader, dry powder samples, PAX8 inhibitor project, dose response (AID 743043);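 further: more negative means fewer viable cells or more cytotoxicity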
# [6] = toxicity toward immortalized ovarian surface epithelium – cell-based, plate reader, dry powder samples, cytotoxicity control for PAX8 inhibitor project, dose response (AID 743045);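 further: more negative values mean more cell killing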
# [7] = OVCAR8 cell viability loss – plate reader, dry powder samples, PAX8 project, dose response (AID 743197)
# [8] = OVCAR-3 cell viability loss – plate reader, dry powder samples, PAX8 inhibitor project, dose response (AID 743044); conditions: max activity: at 35 µM, active compounds read low unless noted
# [9] = A2780 cell killing – plate reader, dry powder samples, cytotoxicity control, dose response (AID 743046)
# [10] = toxicity toward HepG2 liver cells – cell-based, plate reader, cherry-pick, antagonist series, cytotoxicity control, dose response (AID 743416)
structure (smiles),measurement,setting,value
COc1ccc(-n2ncc(Cl)c(Cl)c2=O)cc1,outcome,[1],inactive
same,outcome,[2],inactive
C=CCN1C(=O)/C(=C/c2ccc(OC(C)=O)c(OCC)c2[N+](=O)[O-])SC1=S,outcome,[1],inactive
same,outcome,[2],inactive
CN(C)c1ncnc2c1nnn2C1OC(CO)C(O)C1O (configuration not stated),outcome,[1],inactive
same,outcome,[2],inactive
CCCc1ccc(C(=O)O/N=C(\N)c2ccccn2)cc1,outcome,[1],inactive
same,outcome,[2],inactive
O=S(=O)(NC1CCCCC1N1CCN(c2ccccc2F)CC1)c1ccccc1 (configuration not stated),outcome,[1],inactive
same,outcome,[2],inactive
CN(/N=C/c1ccc(O)cc1O)c1nc(-c2ccccc2)cc(-c2ccccc2)n1,outcome,[1],inactive
same,outcome,[2],inactive
CCN(CC)S(=O)(=O)c1cccc(NC(=O)Nc2cccc(C(F)(F)F)c2)c1,outcome,[1],inactive
same,outcome,[2],inactive
COc1cc(CNc2ncnc3c2ncn3[C@H]2CN(Cc3ccc(-c4ccccc4)cc3)C[C@@H](CO)O2)cc(OC)c1OC,outcome,[1],inactive
same,outcome,[2],inactive
CC1=CC(C)(C)N2C(=O)C3(NCCc4c3[nH]c3ccccc43)c3cc(C)cc1c32 (configuration not stated),outcome,[1],inactive
same,outcome,[2],inactive
COc1ccc(OC)c(-c2nnc3n2N=C(c2ccc(OC)c(OC4CCCC4)c2)CS3)c1,outcome,[1],inactive
same,outcome,[2],inactive
Cn1nnnc1Sc1ncnc2scc(-c3cc4ccccc4o3)c12,outcome,[1],inactive
same,outcome,[2],inactive
COc1ccc(-c2cnc3c(NC=O)cc(-c4cccc(NS(C)(=O)=O)c4)cn23)cc1OC,outcome,[1],inactive
same,outcome,[2],inactive
COc1ccc2c(C)nc(Nc3nc(-c4ccccc4)cc(=O)[nH]3)nc2c1,outcome,[1],inactive
same,outcome,[2],inactive
O=C(COC(=O)/C(=C/c1cccs1)c1cccs1)NC(c1ccccc1)c1ccccc1,outcome,[1],inactive
same,outcome,[2],inactive
COc1ccc(C[C@H](N)C(=O)N[C@H]2[C@@H](O)[C@H](n3cnc4c(N(C)C)ncnc43)O[C@@H]2CO)cc1,outcome,[1],inactive
same,outcome,[2],inactive
CCOC(=O)N1CCC(NC(=O)c2ccc3c(c2)N=C(C)c2c(C)ccc(C)c2S3)CC1,outcome,[1],inactive
same,outcome,[2],inactive
CC1CCCC=CC2CC(OC(=O)CN(C)C)CC2C(O)C=CC(=O)O1 (configuration not stated),outcome,[1],inactive
same,outcome,[2],inactive
C[C@H]1O[C@@H](O[C@H]2[C@@H](O)C[C@H](O[C@H]3[C@@H](O)C[C@H](O[C@H]4CC[C@@]5(C)[C@H](CC[C@@H]6[C@@H]5C[C@@H](O)[C@]5(C)[C@@H](C7=CC(=O)OC7)CC[C@]65O)C4)O[C@@H]3C)O[C@@H]2C)C[C@H](O)[C@@H]1O,outcome,[1],inactive
same,outcome,[2],inactive
O=C(Nc1ccc(N2CCN(C(=O)c3cccs3)CC2)cc1)c1ccc([N+](=O)[O-])o1,outcome,[1],inactive
same,outcome,[2],inactive
CC(=O)c1cc(NC(=O)c2cccc(C(F)(F)F)c2)c(=O)oc1C,outcome,[1],inactive
same,outcome,[2],inactive
O=C(COc1ccccc1-c1ccccc1)N/N=C/c1ccc2ccccc2c1,outcome,[1],inactive
same,outcome,[2],inactive
CC(=O)NC(c1ccc(C(C)C)cc1)c1ccc2cccnc2c1O (configuration not stated),outcome,[1],inactive
same,outcome,[2],inactive
CC[C@@H]1CCC[C@@H](O)[C@@H](C)C(=O)O[C@H](C)[C@@H](C)C/C=C(C)/C(OC)=C\C(=O)N(C)C([C@@H](C)CC)C(=O)N(C)[C@@H](C(C)C)C(=O)N(C)[C@@H](COC)C(=O)N2CCC[C@H]2C(=O)N(C)[C@@H](C(C)C)C(=O)N2CCC[C@H]2C(=O)O1 (some centres not stated),outcome,[1],inactive
same,outcome,[2],inactive
CC(=O)Nc1ccc(-c2ccnc3c2CC(C(=O)NCc2ccccc2)O3)cc1 (configuration not stated),outcome,[1],inactive
same,outcome,[2],inactive
O=c1[nH]c(-c2ccccn2)nc2sc(-c3ccccc3)cc12,outcome,[1],inactive
same,outcome,[2],inactive
O=C(/C=C/c1cccs1)NC(=S)NNC(=O)c1ccccc1O,outcome,[1],inactive
same,outcome,[2],inactive
O=[N+]([O-])c1ccc(N/N=C/c2sc(N3CCOCC3)nc2-c2ccccc2)c(S(=O)(=O)Nc2ccc(Cl)cc2)c1,outcome,[1],inactive
same,outcome,[2],inactive
Oc1ccc(C[C@H]2CNC(=S)N2CC2CCCN2C[C@H](Cc2ccc(O)cc2)N2C[C@H](Cc3ccc(O)cc3)N(CC3CCCCCC3)C2=S)cc1 (some centres not stated),outcome,[1],inactive
same,outcome,[2],inactive
COc1cccc2c1C(=O)c1c(O)c3c(c(O)c1C2=O)C[C@@](O)(C(C)=O)C[C@@H]3O[C@H]1C[C@H](N)[C@H](O)[C@H](C)O1,outcome,[1],inactive
same,outcome,[2],inactive
Cc1cc(-c2n[nH]c(=S)n2/N=C/C(Br)=C/c2ccccc2)n[nH]1,outcome,[1],inactive
same,outcome,[2],inactive
COc1cc([C@@H]2c3cc4c(cc3[C@H](O)[C@H]3COC(=O)[C@H]23)OCO4)cc(OC)c1OC,outcome,[1],inactive
same,outcome,[2],inactive
N#C[C@@H]1[C@H](c2ccc(C#Cc3ccc(F)cc3)cc2)[C@@H](CO)N1C(=O)Nc1ccc(F)cc1,outcome,[1],inactive
same,outcome,[2],inactive
COc1cc2c(c(OC)c1OC)-c1ccc(SC)c(=O)cc1C(NC=O)CC2 (configuration not stated),outcome,[1],inactive
same,outcome,[2],inactive
CCCC(=O)N1CCN(c2ccc(NC(=O)c3ccc([N+](=O)[O-])o3)cc2)CC1,outcome,[1],inactive
same,outcome,[2],inactive
O=C(CCS(=O)(=O)c1ccc(Cl)cc1)Nc1nc(-c2ccncc2)cs1,outcome,[1],inactive
same,outcome,[2],inactive
COc1cc(C2C(C#N)=C(N)Oc3cc4c(cc32)OCO4)cc(OC)c1OC (configuration not stated),outcome,[1],inactive
same,outcome,[2],inactive
O=C(Nc1cccc(C(F)(F)F)c1)Nc1ccc(N2CCCC2)c(S(=O)(=O)Nc2ccccc2Cl)c1,outcome,[1],inactive
same,outcome,[2],inactive
C[C@@H]1CN([C@@H](C)CO)C(=O)Cc2cc(NC(=O)Nc3ccc(C(F)(F)F)cc3)ccc2O[C@@H]1CN(C)S(=O)(=O)c1ccc(Cl)cc1,outcome,[1],inactive
same,outcome,[2],inactive
O=C(NN=Cc1c(O)ccc2ccccc12)c1ccncc1,outcome,[1],inactive
same,outcome,[2],inactive
COc1cc2c(c(OC)c1OC)-c1ccc(OC)c(=O)cc1[C@@H](NC(C)=O)CC2,outcome,[1],inactive
same,outcome,[2],inactive
O=C(NCCc1ccccc1F)c1ccc2c(c1)OCCO2,outcome,[1],inactive
same,outcome,[2],inactive
Cc1ccc(/C=N/NC(=O)COc2ccccc2-c2ccccc2)cc1,outcome,[1],inactive
same,outcome,[2],inactive
O=c1ccc2ccccc2c2ccccc12,outcome,[1],inactive
same,outcome,[2],inactive
O=[N+]([O-])c1ccc(O)c(-c2cc(C(F)(F)F)nc(-c3ccccc3)n2)c1,outcome,[1],inactive
same,outcome,[2],inactive
COc1ccc(/C=C/C(=O)c2cc(F)ccc2OC(=O)c2ccccc2C)cc1OC,outcome,[1],inactive
same,outcome,[2],inactive
O=C(c1ccc(Br)cc1)c1cc([N+](=O)[O-])ccc1N1CCCCC1,outcome,[1],inactive
same,outcome,[2],inactive
C=CC(=O)N1C/C(=C/c2ccc(F)cc2)C(=O)/C(=C\c2ccc(F)cc2)C1,outcome,[1],inactive
same,outcome,[2],inactive
O=c1[nH]nnc2c1ncn2C1OC(CO)C(O)C1O (configuration not stated),outcome,[1],inactive
same,outcome,[2],inactive
O=C(C[C@@H]1C[C@H]2c3cc(NS(=O)(=O)c4ccc(F)cc4)ccc3O[C@H]2[C@H](CO)O1)NCc1ccc(-c2ccccc2)cc1,outcome,[1],inactive
same,outcome,[2],inactive
COc1cccc2c1C(=O)c1c(O)c3c(c(O)c1C2=O)C[C@@](O)(C(=O)CO)C[C@@H]3O[C@H]1C[C@H](N)[C@H](O)[C@H](C)O1,outcome,[1],inactive
same,outcome,[2],inactive
CCCCC(=O)NC(c1ccccc1OC)c1ccc2cccnc2c1O (configuration not stated),outcome,[1],inactive
same,outcome,[2],inactive
CCC(=O)N1CCN(c2ccc(NC(=O)c3ccc([N+](=O)[O-])o3)cc2Cl)CC1,outcome,[1],inactive
same,outcome,[2],inactive
COc1ccc(NC(=O)C(=O)NCC2CCCN2S(=O)(=O)c2ccc(C)cc2)cc1 (configuration not stated),outcome,[1],inactive
same,outcome,[2],inactive
O=C(Cn1ncc(Cl)c(Cl)c1=O)N1CCN(S(=O)(=O)c2ccc3ccccc3c2)CC1,outcome,[1],inactive
same,outcome,[2],inactive
OC[C@H]1O[C@@H](n2cnc3c(NCc4ccco4)ncnc32)[C@H](O)[C@@H]1O,outcome,[1],inactive
same,outcome,[2],inactive
Cc1cccc(N(C)S(=O)(=O)c2ccc(-c3cnc(C4CC4)o3)cc2)c1,outcome,[1],inactive
same,outcome,[2],inactive
CCCCCC(CC(=O)NO)C(=O)NC(C(=O)N1CCCC1CO)C(C)C (configuration not stated),outcome,[1],inactive
same,outcome,[2],inactive
COc1cc(-c2c(-c3cc(OC)c(OC)c(OC)c3)noc2C)ccc1F,outcome,[1],inactive
same,outcome,[2],inactive
CCCCC(=O)NC(c1ccccc1)c1ccc2cccnc2c1O (configuration not stated),outcome,[1],inactive
same,outcome,[2],inactive
Cn1c(=O)[nH]c(=O)c2c1nc([N+](=O)[O-])n2Cc1ccccc1,outcome,[1],inactive
same,outcome,[2],inactive
COC(=O)[C@H]1[C@@H](O)[C@@]2(O)c3c(OC)cc(OC)cc3O[C@@]2(c2ccc(OC)cc2)[C@@H]1c1ccc(F)cc1,outcome,[1],inactive
same,outcome,[2],inactive
CC(C)(C)N(Cc1ccc2c(c1)OCO2)C(=O)/C=C\S(=O)c1ccccc1 (configuration not stated),outcome,[1],inactive
same,outcome,[2],inactive
CCOC(=O)c1ccc(NC(=O)Cn2ncc(Cl)c(Cl)c2=O)cc1,outcome,[1],inactive
same,outcome,[2],inactive
C#CCN(C[C@@H]1[C@@H](OC(=O)NC2CCCC2)[C@@H](OC(=O)NC2CCCC2)Cn2c(=O)ccc(=O)n21)S(=O)(=O)c1ccc(C)cc1,outcome,[1],inactive
same,outcome,[2],inactive
CCOc1ccc(C(=O)c2cc([N+](=O)[O-])ccc2N2CCOCC2)cc1,outcome,[1],inactive
same,outcome,[2],inactive
Cn1nnnc1Sc1ncnc2scc(-c3ccsc3)c12,outcome,[1],inactive
same,outcome,[2],inactive
CN1CCc2c(sc(NC(=O)c3ccc([N+](=O)[O-])o3)c2C(N)=O)C1,outcome,[1],inactive
same,outcome,[2],inactive
C[C@H](CO)N1C[C@H](C)[C@@H](CN(C)S(=O)(=O)c2ccc(Cl)cc2)OCCCC[C@H](C)Oc2ccc(NS(=O)(=O)c3ccc(F)cc3)cc2C1=O,outcome,[3],inactive
same,outcome,[4],inactive
same,outcome,[2],inactive
same,outcome,[5],inactive
same,outcome,[6],inactive
same,outcome,[7],inactive
CCOc1ccc(C2=Nn3c(nnc3-c3ccccc3OC)SC2)cc1,outcome,[3],inactive
same,outcome,[4],inactive
Oc1ccc(C[C@H]2CNC(=S)N2CC2CCCN2C[C@H](Cc2ccc(O)cc2)N2C[C@H](Cc3ccccc3)N(CC3CCCCCC3)C2=S)cc1 (some centres not stated),outcome,[3],inactive
same,outcome,[4],inactive
same,outcome,[2],inactive
C[C@@H]1CCCCO[C@@H](CN(C)Cc2ccc(C(F)(F)F)cc2)[C@H](C)CN([C@@H](C)CO)C(=O)c2cc(NS(=O)(=O)c3ccc(Cl)cc3)ccc2O1,outcome,[3],inactive
same,outcome,[4],inactive
same,outcome,[2],inactive
same,outcome,[5],inactive
same,max activity,[8],"-25.4% [at 8 µM, active compounds read low]"
same,outcome,[6],inactive
same,outcome,[9],inactive
same,outcome,[7],inactive
C[C@H]1CCCCO[C@@H](CN(C)Cc2ccncc2)[C@@H](C)CN([C@@H](C)CO)C(=O)c2cc(NC(=O)Nc3ccc(C(F)(F)F)cc3)ccc2O1,outcome,[3],inactive
same,outcome,[4],inactive
same,outcome,[2],inactive
same,outcome,[5],inactive
same,max activity,[8],"-18.9% [at 16 µM, active compounds read low]"
same,outcome,[6],inactive
same,outcome,[9],inactive
C[C@H](CO)N1C[C@H](C)[C@H](CN(C)CC2CCCCC2)OCCCC[C@H](C)Oc2ccc(NC(=O)Nc3ccccc3)cc2C1=O,outcome,[1],inactive
same,outcome,[2],inactive
same,outcome,[6],inactive
same,outcome,[9],inactive
same,outcome,[7],inactive
COc1ccccc1C#Cc1ccc([C@H]2[C@H](C#N)N(C(=O)C3CCCC3)[C@H]2CO)cc1,outcome,[1],inactive
same,outcome,[9],inactive
same,outcome,[10],inactive
C[C@H]1CCCCO[C@H](CN(C)Cc2ccc(C(F)(F)F)cc2)[C@@H](C)CN([C@@H](C)CO)C(=O)c2cc(NC(=O)Nc3ccc(F)cc3)ccc2O1,outcome,[3],inactive
same,outcome,[4],inactive
same,outcome,[2],inactive
same,outcome,[5],inactive
same,max activity,[8],-16.7%
same,outcome,[6],inactive
same,outcome,[9],inactive
same,outcome,[7],inactive
C[C@@H]1CN([C@H](C)CO)C(=O)c2cc(NC(=O)Cc3ccccc3)ccc2O[C@@H](C)CCCCO[C@H]1CN(C)Cc1ccc(C(F)(F)F)cc1,outcome,[3],inactive
same,outcome,[4],inactive
same,outcome,[2],inactive
same,outcome,[5],inactive
same,outcome,[6],inactive
same,outcome,[9],inactive

# From PubChem BioAssay
